Inconclusive results are not listed. A call without a number means that no potency is given here. Values without a mark were called inactive. Calls of active or inactive are those of the source. The call rests on the fitted dose curve; in most records, active means well fitted cell-killing curve with a large enough effect in the repeat runs; inconclusive means weak or mixed curves, or effect the other way; inactive means flat fitted curve, though single readings scatter.
experiment: qHTS RealTime-Glo MT Cell Viability Assay in HepG2 cells - 0 hour (AID 1224889); settings: RealTime-Glo luminescence; series mostly up to 76.8 µM; further: nearly all actives have a fitted effect of over 50% in size
From the text: U.S. Tox21 Program National Center for Advancing Translational Sciences [NCATS] NIH Chemical Genomics Center [NCGC] U.S. Environmental Protection Agency [EPA] National Institutes of Environmental Health Sciences [NIEHS] National Toxicology Program [NTP] U.S. Food and Drug Administration [FDA] Tox21 Assay Overview: Measure of cell viability is critical in the cell-base assay. Analysis of cell viability is necessary for the characterization of cell responses to cytotoxic drugs and environmental stress. A RealTime-Glo MT Cell Viability Assay to monitor cell viability in real time of continues cell culture during 40 hours of compound treatment was used to screen Tox21 10K library compounds in HepG2 cells. The RealTime-Glo MT Cell Viability Assay is a nonlytic, homogeneous, bioluminescent method to measure cell viability in real time using a simple, plate-based method. The assay involves adding NanoLuc luciferase and a cell-permeant prosubstrate to cells in culture. Viable cells reduce the proprietary prosubstrate to generate a substrate for NanoLuc luciferase. This substrate diffuses from cells into the surrounding culture medium, where it is rapidly used by the NanoLuc Enzyme to produce a luminescent signal. The signal correlates with the number of viable cells, making the assay well suited for cytotoxicity studies.
Tox21 Assay Protocol Summary: The mixture of HepG2 cell suspension and reagents were dispensed at 600cells/6 ul/well in 1536-well tissue culture treated black solid bottom plates using a Multidrop dispenser. After the assay plates were incubated at a 37 C/5% CO2 incubator for 5 hours, 23 nL of compounds dissolved in DMSO, positive and negative controls was transferred to the assay plate by a pintool work station. The plates were incubated at 37 C for 40 hours. The luminescence intensity were measured at 0h, 8h, 16h, 24h, 32h and 40h time points using ViewLux plate reader during compound treatment.

Row | SMILES | Potency | activity change, negative = cytotoxicity
1 | COc1ccc(-c2nc3ccc(C4=NNC(=O)CC4C)cc3[nH]2)cc1 (stereo not given) | inactive | 
2 | CCCCOC(=O)CCCCCCCC(=O)OCCCC | inactive | 
3 | CC(C)C[C@H]1C(=O)N2CCC[C@H]2[C@]2(O)O[C@](NC(=O)[C@@H]3C=C4c5cccc6[nH]c(Br)c(c56)C[C@H]4N(C)C3)(C(C)C)C(=O)N12 | inactive | 
4 | O=S(c1cc(Cl)cc(Cl)c1O)c1cc(Cl)cc(Cl)c1O | inactive | 
5 | CN(Cc1ccc(C(C)(C)C)cc1)Cc1cccc2ccccc12 | inactive | 
6 | CCCCCCCCCCO[C@@H]1O[C@H](CO)[C@@H](O)[C@H](O)[C@H]1O | inactive | 
7 | O=P(O)(OCc1ccccc1)OCc1ccccc1 | inactive | 
8 | CC(C)(CO)[N+](=O)[O-] | inactive | 
9 | c1ccc(C(O[C@H]2CCCN(CCc3ccc4c(c3)OCO4)C2)c2ccccc2)cc1 | inactive | 
10 | CCCCCCCCCc1ccc(OCCOCCO)cc1 | inactive | 
11 | CCCCC(CC)COC(=O)COc1ccc(Cl)cc1Cl (stereo not given) | inactive | 
12 | NCC(=O)CCC(=O)O | inactive | 
13 | CC1OC(=O)C(C)OC1=O (stereo not given) | inactive | 
14 | Cc1ccc(C(=O)Oc2ccc(C(O)CNC(C)(C)C)cc2OC(=O)c2ccc(C)cc2)cc1 (stereo not given) | inactive | 
15 | CCCCc1ncc(/C=C(\Cc2cccs2)C(=O)O)n1Cc1ccc(C(=O)O)cc1 | inactive | 
16 | CN(C)c1ccc(/C=C/c2ccc([N+](=O)[O-])cc2)cc1 |  | -8.4% [at 6.97 µM]
17 | COC(C)OC | inactive | 
18 | CN(C)C(=O)NC1(c2ccccc2)CCN(CC[C@@]2(c3ccc(F)c(F)c3)CN(C(=O)c3ccccc3)CCO2)CC1 | inactive | 
19 | O=[N+]([O-])c1cccc(S(=O)(=O)O)c1 | inactive | 
20 | COC(=O)c1ccc(I)cc1S(=O)(=O)NC(=O)Nc1nc(C)nc(OC)n1 | inactive | 

Row | SMILES | Potency | activity change, negative = cytotoxicity
21 | CC(=O)[O][Al] | inactive | 
22 | C[C@H](CCC(=O)O)[C@H]1CC[C@H]2[C@@H]3CC[C@@H]4C[C@H](O)CC[C@]4(C)[C@H]3C[C@H](O)[C@]12C | inactive | 
23 | C=C(C)C(=O)OCC | inactive | 
24 | CCO[Si](CCCCl)(OCC)OCC | inactive | 
25 | CC1=CCCC(C)(C)C12CCC(C)O2 (stereo not given) | inactive | 
26 | Nc1cc(C(=O)O)c(O)c(S(=O)(=O)O)c1 | inactive | 
27 | Cc1oc2c(NC(=O)c3c(Cl)cccc3Cl)cccc2c1C(C)(C)O | inactive | 
28 | CCCCCCCCCCCCCCCCOS(=O)(=O)O | inactive | 
29 | C=CC(=O)OCCOCCOCCOCCOC(=O)C=C | inactive | 
30 | CC/C=C\CCOC(=O)CC | inactive | 
31 | OC(C#CCN1CCCC1)(c1ccccc1)c1ccccc1 | inactive | 
32 | CO[C@@H]1[C@H](OC(=O)/C=C/C=C/C=C/C=C/C(=O)O)CC[C@]2(CO2)[C@H]1[C@@]1(C)O[C@@H]1CC=C(C)C | inactive | 
33 | O=[N+]([O-])c1ccc(NCCO)c(OCCO)c1 | inactive | 
34 | NC(N)=NCCC[C@H](N)C(=O)O |  | 0.79% [at 6.97 µM]
35 | CC1(c2ccccc2)OC(C(=O)O)=CC1=O (stereo not given) | inactive | 
36 | COc1ccc(S(=O)(=O)N2C(=O)[C@@](c3ccccc3OC)(N3C[C@H](O)C[C@H]3C(=O)N(C)C)c3cc(Cl)ccc32)c(OC)c1 | inactive | 
37 | OCCNCc1ccccc1 | inactive | 
38 | CCOC(=O)c1cccnc1 | inactive | 
39 | CCCCCC[C@@H](O)C/C=C\CCCCCCCC(=O)OC | inactive | 
40 | C=C1C(=C/C=C2\CCC[C@]3(C)[C@@H]([C@H](C)/C=C/[C@@H](O)C4CC4)CC[C@@H]23)C[C@@H](O)C[C@@H]1O | inactive | 

Reference: PubChem BioAssay (Tox21)
